# Assay results: PubChem BioAssay (NCI)
# The panel holds about 83,000 compounds, 20% with a hit somewhere; the sample as a whole holds those more often.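 Plates (96-well) were seeded with cells, treated with compound at one concentration, and incubated for 48 hours before percent growth was determined.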 A number with no mark means an inactive call. Active and inactive are the calls of the source. The calls were made as follows: active = growth percent below 10; inactive = the rest.
# Legend:
# Assay in all cases: NCI-60 one-dose screen, 48 h (100 = growth as untreated, 0 = no growth, -100 = all killed)
# Settings in all cases: 10 µM unless noted
# NCI-H23 lung = system: NCI-H23 lung
# NCI-H226 lung = system: NCI-H226 lung
# NCI-H322M lung = system: NCI-H322M lung
# HOP-62 NSCLC = system: HOP-62 NSCLC
# NCI-H460 lung = system: NCI-H460 lung
# HOP-92 NSCLC = system: HOP-92 NSCLC
# NCI-H522 lung = system: NCI-H522 lung
# A549/ATCC NSCLC = system: A549/ATCC NSCLC
# 786-0 renal = system: 786-0 renal
# COLO 205 colon = system: COLO 205 colon
# DU-145 prostate = system: DU-145 prostate
# K-562 leukemia = system: K-562 leukemia
# MALME-3M melanoma = system: MALME-3M melanoma
# MDA-MB-231 breast = system: MDA-MB-231 breast
# RXF 393 renal = system: RXF 393 renal
# SF-268 CNS = system: SF-268 CNS
# SF-295 CNS = system: SF-295 CNS
# SF-539 CNS = system: SF-539 CNS
# UACC-257 melanoma = system: UACC-257 melanoma
# M14 melanoma = system: M14 melanoma
SMILES,growth (NCI-H23 lung),growth (NCI-H226 lung),growth (NCI-H322M lung),growth (HOP-62 NSCLC),growth (NCI-H460 lung),growth (HOP-92 NSCLC),growth (NCI-H522 lung),growth (A549/ATCC NSCLC),growth (786-0 renal),growth (COLO 205 colon),growth (DU-145 prostate),growth (K-562 leukemia),growth (MALME-3M melanoma),growth (MDA-MB-231 breast),growth (RXF 393 renal),growth (SF-268 CNS),growth (SF-295 CNS),growth (SF-539 CNS),growth (UACC-257 melanoma),growth (M14 melanoma)
COc1ccc(-c2cc(-c3cccnc3)nc3sc4c(N)c(C(C)=O)c(-c5ccccc5)nc4c23)cc1OC,66.7%,94.3%,90.5%,76.5%,78%,61.9%,56.6%,69%,68.9%,94.8%,80.9%,32.3%,93.3%,51.5%,50.1%,69.6%,48.7%,52.8%,92.3%,104%
CCCCC#Cc1c(I)n(C2OC(CO[Si](C)(C)C(C)(C)C)C3OC(C)(C)OC32)c(=O)n(C(=O)c2ccccc2)c1=O (stereo not given),51.9%,67.7%,110%,94.8%,68.5%,-37.6% (active),71%,67.7%,64.1%,-46.9% (active),74.7%,6.35% (active),1.91% (active),10.1%,-56.8% (active),36.8%,74%,3.54% (active),77.6%,78.6%
OC1(c2ccccc2)c2ccccc2N(c2ccccc2)c2ccc(Cl)cc21 (stereo not given),-49.4% (active),-80.7% (active),-90.3% (active),-91.7% (active),-48.4% (active),-76.8% (active),-86.8% (active),-12.5% (active),-94.6% (active),-85.7% (active),-90.6% (active),-11.4% (active),-93.1% (active),-77% (active),-83% (active),-72.4% (active),-57.6% (active),-82.6% (active),-58.8% (active),-79.5% (active)
CC1(/C=C/c2ccc(-c3ccccc3)cc2)CCn2cnc3ncnc(c32)N1O (stereo not given),13%,17%,26.9%,19.6%,3.93% (active),52.3%,26%,15.6%,1.88% (active),28%,21.4%,14.9%,23.3%,53.9%,5.19% (active),16.6%,13.3%,1.19% (active),10.7%,-2.25% (active)
CCOC(=O)C/C(=N\Nc1cc(=O)[nH]c2ccc(C)cc12)C(=O)OCC,103%,93.3%,98%,107%,104%,79.8%,99.4%,107%,109%,124%,108%,89.4%,98%,96.3%,108%,99.5%,105%,103%,105%,106%
COc1cc(C=Nc2oc(-c3ccccc3)c(-c3ccccc3)c2C#N)cc(CN2CCCC2)c1O,94.8%,93.7%,103%,94%,102%,85.6%,85.8%,94.4%,99.3%,114%,108%,94.4%,117%,95.7%,111%,96.4%,98.5%,95.1%,107%,100%
O=C(NN1C(=O)CSC1c1cccc([N+](=O)[O-])c1)c1ccc(NC(=O)c2ccccn2)cc1 (stereo not given),94.4%,106%,90.5%,95.4%,102%,104%,95.3%,100%,96.9%,103%,94.1%,100%,94.4%,113%,115%,96.1%,97.2%,99.8%,99%,102%
Fc1cccc(-c2nc(-c3c[nH]c4ncccc34)cs2)c1,64.2% [100 µM],53.1% [100 µM],59.1% [100 µM],48.9% [100 µM],40.5% [100 µM],38.3% [100 µM],81.5% [100 µM],33.9% [100 µM],62.3% [100 µM],76.9% [100 µM],63.8% [100 µM],94% [100 µM],0.186% [100 µM] (active),44.6% [100 µM],51.7% [100 µM],45.5% [100 µM],17.2% [100 µM],56.1% [100 µM],99.3% [100 µM],22.2% [100 µM]
COc1ccc(/C=C(\C(=O)NCc2cccnc2)S(=O)(=O)c2ccccc2)cc1OC,37.1%,74.6%,41.3%,50.7%,14.7%,43.5%,-4.24% (active),45.7%,20.8%,30.2%,5.77% (active),8.68% (active),48%,22.8%,15.5%,29.1%,57.8%,15.3%,44.7%,28.8%
COc1ccc(C2CC(n3ccnc3)c3cc(OC)c(OC)c(OC)c32)cc1O (stereo not given),91.5%,97.4%,102%,80.8%,78.7%,59.6%,50.1%,55.8%,91.7%,107%,102%,44.7%,73.2%,81%,70.8%,90%,57.5%,89.8%,58.5%,73.1%
N#CC1=C(N)Oc2c(sc3c(F)cccc23)C1c1ccc([N+](=O)[O-])cc1 (stereo not given),-4.82% (active),3.23% (active),-24.2% (active),-33.4% (active),-26.8% (active),-47.5% (active),-26.3% (active),4.46% (active),-18.6% (active),-41.7% (active),3.51% (active),1.99% (active),-24.3% (active),-66.2% (active),-57.3% (active),-23.1% (active),-70.3% (active),-79.2% (active),-17.2% (active),-50.9% (active)
Cc1nc([P+](c2ccccc2)(c2ccccc2)c2ccccc2)c(N2CCCCC2)o1,17.1%,53.9%,78.4%,30.3%,12.7%,16.7%,28.8%,32.8%,60.3%,-45.3% (active),30.2%,15.8%,53.7%,43.5%,67%,26%,32.7%,46.6%,8.05% (active),37%
Nc1ccc(-c2ccncc2)cc1NC(=O)N1CCCC1,102%,98.1%,92%,86.5%,100%,104%,57.4%,87.7%,96.8%,105%,105%,102%,69.9%,120%,100%,93.3%,103%,90.1%,59.7%,94.2%
CC(C)n1c2ccc(Br)cc2c2c3c(c4c5ccccc5ccc4c21)C(=O)NC3=O,93.7%,95.5%,70.9%,94.6%,89.9%,117%,71.9%,98.3%,101%,101%,84.2%,76.4%,105%,110%,98.5%,88.7%,101%,91.5%,113%,92.7%
Cn1c(=O)c2[nH]c(SC/C(=N/O)c3ccc(Br)cc3)nc2n(C)c1=O,35.7%,-7.02% (active),34.8%,8.56% (active),20.9%,-72.9% (active),-14.5% (active),60.4%,-68.6% (active),110%,68.4%,67.1%,20%,-5.9% (active),-73.4% (active),50%,13.9%,-53.6% (active),84%,58.8%
